{"source": "the supplement of paper PMC11732987", "about": "“Enantioselective OTUD7B fragment discovery through chemoproteomics screening and high-throughput optimisation” (Communications Chemistry, 2025)", "experiment_in_all_cases": "log2 ratio of Biotin-Ahx-Ub-VS probe labelling (fragment/DMSO); higher = less target engagement (more negative = stronger competition), active = hit call of the paper (q ≤ 0.05, log2 ratio ≤ -1)", "details_in_all_cases": "compound concentration: 200 uM; treatment time: 3 h", "key": {"[1]": {"target": "T1, USP19 (UniProt O94966)", "T1 sequence (whole entry)": "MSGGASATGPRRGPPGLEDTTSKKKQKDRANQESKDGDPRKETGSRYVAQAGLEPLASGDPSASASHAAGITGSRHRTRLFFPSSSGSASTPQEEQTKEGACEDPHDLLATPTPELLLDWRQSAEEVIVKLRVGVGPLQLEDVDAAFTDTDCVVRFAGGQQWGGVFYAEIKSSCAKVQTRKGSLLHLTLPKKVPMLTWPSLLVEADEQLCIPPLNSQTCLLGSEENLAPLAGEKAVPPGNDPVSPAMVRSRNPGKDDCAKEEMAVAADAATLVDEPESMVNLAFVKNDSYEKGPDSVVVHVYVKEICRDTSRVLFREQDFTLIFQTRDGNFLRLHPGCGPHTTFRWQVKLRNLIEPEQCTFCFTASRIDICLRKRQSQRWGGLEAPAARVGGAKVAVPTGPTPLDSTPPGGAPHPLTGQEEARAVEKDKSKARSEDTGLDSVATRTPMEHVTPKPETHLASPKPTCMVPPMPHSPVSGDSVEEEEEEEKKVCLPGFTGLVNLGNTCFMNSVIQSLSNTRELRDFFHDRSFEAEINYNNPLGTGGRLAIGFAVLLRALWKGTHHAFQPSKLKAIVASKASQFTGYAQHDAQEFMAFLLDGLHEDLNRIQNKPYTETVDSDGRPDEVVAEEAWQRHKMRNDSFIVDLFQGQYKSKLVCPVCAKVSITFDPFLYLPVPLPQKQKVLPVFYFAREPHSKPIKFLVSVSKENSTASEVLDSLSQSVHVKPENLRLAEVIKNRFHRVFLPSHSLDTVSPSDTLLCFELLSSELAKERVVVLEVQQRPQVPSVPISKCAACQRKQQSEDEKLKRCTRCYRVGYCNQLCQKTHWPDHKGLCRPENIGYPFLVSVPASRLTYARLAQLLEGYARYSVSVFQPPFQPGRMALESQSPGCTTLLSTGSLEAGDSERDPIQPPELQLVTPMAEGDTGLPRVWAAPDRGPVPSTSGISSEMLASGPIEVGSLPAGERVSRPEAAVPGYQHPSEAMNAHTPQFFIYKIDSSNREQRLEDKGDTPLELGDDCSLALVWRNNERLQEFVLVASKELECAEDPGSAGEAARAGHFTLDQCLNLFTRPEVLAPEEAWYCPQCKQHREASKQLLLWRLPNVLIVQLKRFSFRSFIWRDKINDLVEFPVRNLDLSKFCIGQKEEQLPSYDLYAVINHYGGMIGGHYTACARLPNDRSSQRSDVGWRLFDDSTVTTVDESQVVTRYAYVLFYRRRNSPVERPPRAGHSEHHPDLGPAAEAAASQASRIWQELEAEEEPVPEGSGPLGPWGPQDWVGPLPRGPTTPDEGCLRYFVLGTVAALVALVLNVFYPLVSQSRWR", "in_short": "(§1)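 Average log2 ratios of fragment over vehicle were obtained by unpaired t-test from global-median-normalised Spectronaut label-free quantities. Proteins with ≥2 unique peptides were included. HEK293T lysate (495 µg per sample) was treated in triplicate with fragment at 200 µM or vehicle for 3 h, then with Biotin-Ahx-Ub-VS at 0.5 µM final for 1 h, and labelled DUBs were NeutrAvidin-enriched and run by diaPASEF LC-MS/MS.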"}, "[2]": {"target": "USP24 (UniProt Q9UPU5)", "sequence (Q9UPU5 whole entry)": "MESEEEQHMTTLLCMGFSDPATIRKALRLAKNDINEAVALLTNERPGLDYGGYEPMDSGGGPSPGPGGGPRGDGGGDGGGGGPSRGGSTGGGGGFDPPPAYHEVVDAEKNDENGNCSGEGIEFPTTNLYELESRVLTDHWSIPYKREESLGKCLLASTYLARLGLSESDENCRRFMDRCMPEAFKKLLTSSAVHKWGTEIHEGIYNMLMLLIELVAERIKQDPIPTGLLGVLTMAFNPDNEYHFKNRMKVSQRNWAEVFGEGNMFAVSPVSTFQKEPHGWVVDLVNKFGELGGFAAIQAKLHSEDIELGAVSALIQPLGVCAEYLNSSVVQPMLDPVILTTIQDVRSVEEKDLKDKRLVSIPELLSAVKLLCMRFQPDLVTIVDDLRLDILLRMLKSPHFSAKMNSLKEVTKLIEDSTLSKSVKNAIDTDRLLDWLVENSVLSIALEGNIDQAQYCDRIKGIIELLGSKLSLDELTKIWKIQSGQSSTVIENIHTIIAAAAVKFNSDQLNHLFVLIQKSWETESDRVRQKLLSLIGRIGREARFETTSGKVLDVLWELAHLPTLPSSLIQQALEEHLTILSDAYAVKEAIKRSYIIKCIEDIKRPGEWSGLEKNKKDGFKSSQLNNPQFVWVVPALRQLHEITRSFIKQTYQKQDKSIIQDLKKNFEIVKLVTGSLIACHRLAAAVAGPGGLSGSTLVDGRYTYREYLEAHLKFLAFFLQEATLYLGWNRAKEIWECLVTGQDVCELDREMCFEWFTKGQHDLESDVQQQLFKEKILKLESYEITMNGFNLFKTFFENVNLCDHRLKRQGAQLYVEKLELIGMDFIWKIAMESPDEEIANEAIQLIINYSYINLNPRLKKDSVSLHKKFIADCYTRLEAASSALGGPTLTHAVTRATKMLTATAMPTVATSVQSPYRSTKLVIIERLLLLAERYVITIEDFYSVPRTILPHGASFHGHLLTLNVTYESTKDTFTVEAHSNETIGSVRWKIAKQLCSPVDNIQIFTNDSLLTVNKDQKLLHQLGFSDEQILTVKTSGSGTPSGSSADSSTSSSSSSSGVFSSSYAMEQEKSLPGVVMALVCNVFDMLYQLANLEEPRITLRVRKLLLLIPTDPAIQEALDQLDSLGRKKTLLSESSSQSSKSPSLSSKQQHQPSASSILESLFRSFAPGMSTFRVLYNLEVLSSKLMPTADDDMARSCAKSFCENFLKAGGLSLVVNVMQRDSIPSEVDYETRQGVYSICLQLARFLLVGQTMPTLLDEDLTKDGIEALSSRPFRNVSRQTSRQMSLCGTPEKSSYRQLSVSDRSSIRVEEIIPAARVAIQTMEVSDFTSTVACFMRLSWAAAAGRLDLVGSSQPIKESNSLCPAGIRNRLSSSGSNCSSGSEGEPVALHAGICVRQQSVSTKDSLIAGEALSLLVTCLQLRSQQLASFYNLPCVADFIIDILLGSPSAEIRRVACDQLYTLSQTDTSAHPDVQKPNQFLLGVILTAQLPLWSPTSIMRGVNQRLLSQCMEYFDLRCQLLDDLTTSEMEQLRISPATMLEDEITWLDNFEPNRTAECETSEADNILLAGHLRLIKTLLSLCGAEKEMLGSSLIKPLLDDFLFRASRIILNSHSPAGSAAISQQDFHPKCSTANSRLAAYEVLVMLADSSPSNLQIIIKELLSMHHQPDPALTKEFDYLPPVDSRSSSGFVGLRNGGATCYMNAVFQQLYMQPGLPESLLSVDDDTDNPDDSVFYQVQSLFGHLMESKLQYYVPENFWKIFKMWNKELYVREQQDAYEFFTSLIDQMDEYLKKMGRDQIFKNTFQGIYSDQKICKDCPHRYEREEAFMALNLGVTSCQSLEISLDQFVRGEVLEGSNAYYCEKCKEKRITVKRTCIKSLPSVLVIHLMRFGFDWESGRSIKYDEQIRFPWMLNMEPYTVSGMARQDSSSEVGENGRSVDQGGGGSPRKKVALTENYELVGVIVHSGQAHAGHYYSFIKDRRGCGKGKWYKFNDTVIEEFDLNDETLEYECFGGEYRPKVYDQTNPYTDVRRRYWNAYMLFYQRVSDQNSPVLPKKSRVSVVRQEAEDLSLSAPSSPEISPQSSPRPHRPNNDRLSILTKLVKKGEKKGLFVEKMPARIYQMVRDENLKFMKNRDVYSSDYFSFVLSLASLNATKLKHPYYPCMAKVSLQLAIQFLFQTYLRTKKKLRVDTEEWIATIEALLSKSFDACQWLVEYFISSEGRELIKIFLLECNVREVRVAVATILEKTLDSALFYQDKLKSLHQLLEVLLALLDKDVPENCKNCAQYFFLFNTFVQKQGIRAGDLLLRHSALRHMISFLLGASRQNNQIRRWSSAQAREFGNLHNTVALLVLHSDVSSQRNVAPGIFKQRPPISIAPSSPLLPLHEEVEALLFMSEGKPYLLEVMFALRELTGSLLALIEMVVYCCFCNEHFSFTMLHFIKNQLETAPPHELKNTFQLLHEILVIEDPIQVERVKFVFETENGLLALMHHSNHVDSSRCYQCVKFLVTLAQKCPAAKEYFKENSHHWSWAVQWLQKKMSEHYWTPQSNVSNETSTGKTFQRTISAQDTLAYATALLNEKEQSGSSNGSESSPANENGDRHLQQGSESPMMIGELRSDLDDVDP", "in_short": "as §1"}, "[3]": {"target": "T2, USP25 (UniProt Q9UHP3)", "T2 sequence (whole entry)": "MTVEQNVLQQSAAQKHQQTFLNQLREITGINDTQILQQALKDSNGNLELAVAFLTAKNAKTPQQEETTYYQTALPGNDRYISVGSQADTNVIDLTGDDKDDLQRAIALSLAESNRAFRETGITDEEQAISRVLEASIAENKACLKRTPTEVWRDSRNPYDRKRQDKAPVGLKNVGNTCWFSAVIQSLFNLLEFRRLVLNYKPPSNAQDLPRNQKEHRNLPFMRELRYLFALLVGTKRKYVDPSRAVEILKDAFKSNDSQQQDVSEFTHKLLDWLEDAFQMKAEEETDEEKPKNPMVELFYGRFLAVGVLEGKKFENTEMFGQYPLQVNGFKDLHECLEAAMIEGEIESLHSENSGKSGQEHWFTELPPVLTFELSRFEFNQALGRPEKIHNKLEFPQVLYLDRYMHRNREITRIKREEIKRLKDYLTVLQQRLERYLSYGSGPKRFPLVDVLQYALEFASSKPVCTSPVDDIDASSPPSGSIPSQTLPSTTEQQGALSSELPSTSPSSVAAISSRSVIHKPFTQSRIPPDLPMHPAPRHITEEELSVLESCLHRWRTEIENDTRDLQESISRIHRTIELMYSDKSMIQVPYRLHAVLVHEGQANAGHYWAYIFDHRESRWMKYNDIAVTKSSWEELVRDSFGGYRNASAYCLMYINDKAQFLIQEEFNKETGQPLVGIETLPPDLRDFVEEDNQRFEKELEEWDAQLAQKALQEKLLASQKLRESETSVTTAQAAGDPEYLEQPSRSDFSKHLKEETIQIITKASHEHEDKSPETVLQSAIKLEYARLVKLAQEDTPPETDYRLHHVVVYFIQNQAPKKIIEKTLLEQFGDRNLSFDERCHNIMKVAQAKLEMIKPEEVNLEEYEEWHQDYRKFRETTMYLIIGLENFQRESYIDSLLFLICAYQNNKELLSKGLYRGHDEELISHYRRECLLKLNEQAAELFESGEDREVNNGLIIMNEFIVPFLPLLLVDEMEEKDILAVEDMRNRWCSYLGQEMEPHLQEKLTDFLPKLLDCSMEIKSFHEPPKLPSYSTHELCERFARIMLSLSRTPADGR", "in_short": "as §1"}, "[4]": {"target": "T3, USP28 (UniProt Q96RU2)", "T3 sequence (whole entry)": "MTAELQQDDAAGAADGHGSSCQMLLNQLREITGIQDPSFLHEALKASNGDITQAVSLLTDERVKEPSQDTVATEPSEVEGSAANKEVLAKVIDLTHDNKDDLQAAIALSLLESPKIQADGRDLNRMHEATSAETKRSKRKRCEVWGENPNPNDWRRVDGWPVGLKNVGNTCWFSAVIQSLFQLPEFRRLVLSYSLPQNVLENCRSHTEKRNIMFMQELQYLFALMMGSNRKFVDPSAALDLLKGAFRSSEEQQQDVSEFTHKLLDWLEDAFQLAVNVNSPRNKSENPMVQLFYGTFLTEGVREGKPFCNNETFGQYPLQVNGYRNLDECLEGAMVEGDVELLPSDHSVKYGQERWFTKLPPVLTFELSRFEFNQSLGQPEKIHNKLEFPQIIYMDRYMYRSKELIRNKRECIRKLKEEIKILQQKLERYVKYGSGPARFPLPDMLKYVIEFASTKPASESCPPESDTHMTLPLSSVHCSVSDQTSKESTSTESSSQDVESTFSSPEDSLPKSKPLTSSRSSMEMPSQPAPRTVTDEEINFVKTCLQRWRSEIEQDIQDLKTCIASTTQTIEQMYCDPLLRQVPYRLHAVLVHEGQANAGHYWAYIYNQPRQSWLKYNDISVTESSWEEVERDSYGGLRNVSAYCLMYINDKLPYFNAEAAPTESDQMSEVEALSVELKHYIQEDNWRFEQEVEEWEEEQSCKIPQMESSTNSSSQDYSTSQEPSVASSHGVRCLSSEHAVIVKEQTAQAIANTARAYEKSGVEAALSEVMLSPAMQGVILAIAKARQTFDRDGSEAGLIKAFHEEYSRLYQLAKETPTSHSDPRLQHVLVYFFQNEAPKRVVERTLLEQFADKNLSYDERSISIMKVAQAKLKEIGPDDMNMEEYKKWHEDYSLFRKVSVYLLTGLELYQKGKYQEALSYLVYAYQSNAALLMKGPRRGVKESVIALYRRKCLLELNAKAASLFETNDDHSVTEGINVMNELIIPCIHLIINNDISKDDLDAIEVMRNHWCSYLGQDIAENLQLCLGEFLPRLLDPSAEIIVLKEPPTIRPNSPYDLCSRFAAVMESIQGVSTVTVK", "in_short": "as §1"}}, "note": "Unmarked numbers belong to inactive results.", "data": [{"smiles": "O=C(CCl)Nc1cccc(C(=O)N2CCSCC2)c1", "values": [{"measurement": "log2 ratio of Biotin-Ahx-Ub-VS probe labelling", "setting": "[1]", "value": -0.239}, {"measurement": "log2 ratio of Biotin-Ahx-Ub-VS probe labelling", "setting": "[2]", "value": -0.522}, {"measurement": "log2 ratio of Biotin-Ahx-Ub-VS probe labelling", "setting": "[3]", "value": "-1.17 (active)"}, {"measurement": "log2 ratio of Biotin-Ahx-Ub-VS probe labelling", "setting": "[4]", "value": -0.818}]}]}
